Reference: PubChem BioAssay (NCATS)
Records with an inconclusive call do not appear. Active and inactive are the calls of the source. Calls follow the shape of the dose curve; as a rule, active = well fitted curve in the direction sought with a large enough effect; inconclusive = small, poorly fitted or top-dose-only effect, or another doubt; inactive = no such curve, though single readings can be large; an effect the other way counts as inactive or inconclusive.

What was measured:
[1] = biological target: Tyrosine-protein kinase Yes (Homo sapiens) (UniProt P07947); test: qHTS for small molecule inhibitors of Yes1 kinase: Primary Screen (AID 686947); also: nearly all actives have a fitted effect of over 60% in size
Tyrosine-protein kinase Yes (Homo sapiens), sequence (P07947 whole entry, looked up): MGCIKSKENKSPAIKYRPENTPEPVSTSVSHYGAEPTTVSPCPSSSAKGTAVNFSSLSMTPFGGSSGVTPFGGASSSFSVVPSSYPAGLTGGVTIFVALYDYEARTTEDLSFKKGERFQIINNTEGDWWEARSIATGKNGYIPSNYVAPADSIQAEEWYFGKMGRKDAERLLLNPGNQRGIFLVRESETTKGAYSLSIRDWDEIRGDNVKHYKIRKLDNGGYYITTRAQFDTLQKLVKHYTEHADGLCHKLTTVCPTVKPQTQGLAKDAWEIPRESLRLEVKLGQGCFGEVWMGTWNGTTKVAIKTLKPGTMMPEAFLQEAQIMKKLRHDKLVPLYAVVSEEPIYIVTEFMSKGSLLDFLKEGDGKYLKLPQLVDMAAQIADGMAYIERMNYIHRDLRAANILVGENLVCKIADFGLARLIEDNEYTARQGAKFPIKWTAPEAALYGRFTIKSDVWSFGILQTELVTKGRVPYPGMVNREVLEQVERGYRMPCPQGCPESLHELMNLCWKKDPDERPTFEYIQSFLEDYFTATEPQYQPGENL
Procedure, shortened: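 Yes1 (4 nM) preincubated 20 min with compound, then 60 min room-temperature reaction with 0.1 mM ATP and 0.3 mg/mL poly(E4Y) in pH 7.5 Tris, 10 mM MgCl2. ADP measured by ADP-Glo luminescence, normalised to enzyme/no-enzyme controls.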

[2] = qHTS for small molecule inhibitors of Yes1 kinase: Counter Assay (AID 686950);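 also: no kinase present so only ADP-Glo detection of a fixed ADP amount is tested; luminescence from ADP-Glo reporting ADP in a fixed ATP and ADP mixture; series mostly up to about 77 µM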
Procedure, shortened: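 Luminescence read-out from ADP-Glo quantifies a fixed ADP amount (0.02 mM ADP with 0.08 mM ATP) after 60 min at room temperature; signal is normalized between DMSO wells with ATP/ADP and with 0.1 mM ATP alone.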

[3] = biological target: Arylsulfatase A (Homo sapiens) (UniProt P15289); test: qHTS screen for enhancers of Arylsulfatase A (ASA1): LOPAC Validation Assay (AID 720538)
Arylsulfatase A (Homo sapiens), sequence (P15289 whole entry, looked up): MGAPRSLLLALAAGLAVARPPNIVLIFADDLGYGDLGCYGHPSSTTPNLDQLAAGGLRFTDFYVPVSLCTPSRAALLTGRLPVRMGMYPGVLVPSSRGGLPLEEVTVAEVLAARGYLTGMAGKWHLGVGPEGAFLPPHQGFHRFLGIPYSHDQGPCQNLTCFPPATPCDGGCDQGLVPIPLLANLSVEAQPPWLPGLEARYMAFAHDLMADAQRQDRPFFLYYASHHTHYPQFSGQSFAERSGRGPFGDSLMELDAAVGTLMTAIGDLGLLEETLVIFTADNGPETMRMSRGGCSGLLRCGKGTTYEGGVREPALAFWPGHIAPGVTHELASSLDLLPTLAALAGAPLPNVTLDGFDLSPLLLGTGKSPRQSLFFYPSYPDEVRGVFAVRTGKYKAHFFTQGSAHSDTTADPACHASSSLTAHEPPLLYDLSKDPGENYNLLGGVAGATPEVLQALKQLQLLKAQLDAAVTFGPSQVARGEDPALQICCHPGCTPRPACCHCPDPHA
Description: Lysosomal storage diseases (LSDs) are caused by genetic mutations in genes encoding proteins important for normal lysosomal function. In affected patients, symptoms are usually not manifested unless the mutations result in more than 90% reduction of enzymatic activity of a specific lysosomal enzyme. […] Small molecules could function as enzyme enhancement agents by binding to and stabilizing mutant misfolded proteins in the endoplasmic reticulum (ER), allowing them to evade the ER associated degradation (ERAD), and eventually reach the lysosome. Moreover, small molecules is hypothesized to be able to enhance the residual activity of deficient lysosomal enzyme by either interacting directly with the mutant enzyme or indirectly by acting in different cellular pathways; resulting to increased levels of the mutant and partially functional protein in the lysosomal compartment.
A cell based assay in 1536 well plate format was developed to evaluate activity of the lysosomal sulfatase ASA1 enzyme. […]
Four microliter (~8,000 cells/well) of SV40-transformed skin fibroblasts from an MLD patient (ASA-I179S) were seeded into a 1,536 solid white plate. […] To stop the reaction, 5 uL of 5 N of NaOH (1N NaOH final concentration) was then added and fluorescence was measured using the ViewLux plate reader (Ex=525 nm; Em=598 nm).

[4] = qHTS for compounds that reverse cellular toxicity of Amyloid beta (A-beta) peptide in yeast: LOPAC Validation Assay (AID 720559)
Description: The A-beta peptide is produced by the processing of the amyloid precursor protein (APP) by two proteases, beta and gamma secretases. […] A-beta42 is regarded as the most amyloidogenic form due to its hydrophobicity; however, precisely how A-beta42 induces neurotoxicity is unclear. To understand further this biology and its potential therapeutic implications for human neurodegenerative disease, a quantitative high-throughput screen for compounds that reverse the cellular toxicity of the A-beta peptide was developed.
A yeast based screen was used because it recapitulates the salient feature of protein mis-folding disorder accurately. This cell-based phenotypic screen provides a significant, unbiased advantage by letting the compounds and models inform us which proteins or pathways are most relevant. The ideal chemical candidates would therefore have activity in both our primary yeast and secondary neuronal toxicity assays, as well as in mouse models. […] For this luminescence assay, inhibition of A-beta rescues the toxic effect in the yeast cell, resulting in increase of signals. […]
Two and a half microliter / well of yeast growth medium were dispensed in a 1536 assay plate. […] After 48 hr, the absorbance signal at 600 nm was obtained using the PerkinElmer ViewLux plate reader to assess yeast growth. […]

[5] = qHTS for Activators of Parkin Expression: LOPAC Validation Assay (NLuc Reporter) (AID 720572)
Description: Parkin is an E3 ubiquitin ligase localized in the cytosol of cells expressed in many tissues, including brain, skeletal muscle, heart and liver tissues. One hour after stress induction by mitochondrial uncouplers (which mimic mitochondria damage by decreasing the mitochondrial inner membrane electrochemical gradient that is used to produce ATP), Parkin translocates from the cytosol to mitochondria in many cultured cell types, including neurons and HeLa cells. Administration of other mitochondrial poisons, such as Paraquat and azide in cells lacking mitochondrial DNA (mtDNA), induces Parkin translocation to mitochondria. […]
A cell based qHTS in 1536 well format was developed assess modulation of Parkin expression using a neuronal cell line that stably expresses a stably expresses a luminescent coincidence reporter (FLuc and NLuc reporters) behind the Parkin promoter. The LOPAC library is used to validate the assay for quantitative high-throughput screening. […]
Five microliters (1,500 cells/well) of the Parkin coincidence reporter cells were seeded to 1536 well assay plates (Greiner Catalog # 789173-F) and incubated at 37 C, 5% CO2 for 24 hours. […] The FLuc luminescence signal was obtained using the PerkinElmer ViewLux plate imager and then 2 uL of NanoLuc detection reagent was added to the plates. […]

[6] = qHTS for Activators of Parkin Expression: LOPAC Validation Assay (FLuc Reporter) (AID 720573)
Procedure, shortened: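 A neuronal cell line harbouring FLuc and NLuc reporters behind the Parkin promoter was exposed to compounds for 24 h. Firefly luciferase signal, measured after 10 min with detection reagent, was scaled to DMSO and positive-control wells.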

COc1cc(F)c(F)c(Nc2ccc(I)cc2F)c1NS(=O)(=O)C1(CC(O)CO)CC1 (stereo not given)
outcome [1]: inactive | outcome [2]: inactive

COc1cc(O)c2c(c1)/C=C/C[C@H](O)[C@H](O)C(=O)/C=C\C[C@H](C)OC2=O
outcome [2]: inactive

CN[C@H]1CC[C@@H](c2ccc(Cl)c(Cl)c2)c2ccccc21
outcome [3]: inactive | outcome [4]: inactive | outcome [5]: inactive | outcome [6]: inactive

NCCCC(=O)O
outcome [4]: inactive | outcome [5]: inactive | outcome [6]: inactive
